Our source for the growth values is PubChem BioAssay (NCI).

Some test systems named below: SK-MEL-2 melanoma; EKVX NSCLC; SN12C renal; UO-31 renal; TK-10 renal; ACHN renal; CAKI-1 renal; A498 renal; MOLT-4 leukemia; SR leukemia; RPMI-8226 leukemia; OVCAR-8 ovarian; OVCAR-5 ovarian; OVCAR-4 ovarian; SK-OV-3 ovarian; OVCAR-3 ovarian; HS 578T breast; NCI/ADR-RES ovarian; IGROV1 ovarian.
Assay in all cases: NCI-60 one-dose screen, 48 h (100 = growth as untreated, 0 = no growth, -100 = all killed)
Settings in all cases: 10 µM unless noted

This is part of a sample that, as a whole, favours compounds with a hit. Of some 83,000 tested, about 20% had one in any assay.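 Plates (96-well) were seeded with cells, treated with compound at one concentration, and incubated for 48 hours before percent growth was determined.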 Unmarked numbers belong to inactive results. Active and inactive are the calls of the source. Rule for the calls: active = growth percent below 10; inactive = the rest.

With `NS(=O)(=O)c1cnccc1Oc1cccc2cccnc12`, the growth in the test on SK-MEL-2 melanoma was 107%; in the test with EKVX NSCLC, 97.1%; with SN12C renal, 99.4%; in the test on UO-31 renal it was 78.3%; in the test with TK-10 renal it was 107%; with ACHN renal, 102%. Moreover, the growth with CAKI-1 renal was 111%; in the test with A498 renal, 99.1%; in the test on MOLT-4 leukemia it was 93%; in the test with SR leukemia it was 86%; in the test with RPMI-8226 leukemia it was 88.4%; in the test on OVCAR-8 ovarian it was 54.1%. In addition, the growth in the test on OVCAR-5 ovarian is 82.9%; in the test with OVCAR-4 ovarian it was 118%; in the test with SK-OV-3 ovarian, 77.8%; in the test on OVCAR-3 ovarian, 113%; in the test with HS 578T breast, 88.7%; with NCI/ADR-RES ovarian it was 107%.

On to `CC1CC(C(C)(C)C)C(=O)C(C(C)(C)C)C1` (configuration not stated), for which the growth in the test with SK-MEL-2 melanoma is 105%; with EKVX NSCLC it was 101%; in the test with SN12C renal, 105%; in the test on UO-31 renal it was 96.2%; in the test with TK-10 renal, 98.2%; in the test on ACHN renal, 105%. Further, the growth with CAKI-1 renal is 105%; with A498 renal, 93.4%; in the test on MOLT-4 leukemia, 104%; in the test with SR leukemia, 101%; in the test on RPMI-8226 leukemia, 111%; in the test on OVCAR-8 ovarian, 107%. The growth is 99.6% in the test on OVCAR-5 ovarian; 119% with OVCAR-4 ovarian; 105% in the test with SK-OV-3 ovarian; 126% in the test on IGROV1 ovarian; 118% in the test on OVCAR-3 ovarian; 114% with NCI/ADR-RES ovarian.

In the case of `O=c1c2c3c(sc2nc(N/N=C/c2ccc(Br)cc2)n1Cc1ccccc1)CCCC3`, the growth was 102% in the test on SK-MEL-2 melanoma; 74.1% with EKVX NSCLC; 78.3% in the test on SN12C renal; 62.3% in the test on UO-31 renal; 85.5% in the test on TK-10 renal; 87.1% in the test on ACHN renal. In addition, the growth with CAKI-1 renal is 62%; with A498 renal, 78.4%; in the test with MOLT-4 leukemia, 40.8%; in the test with SR leukemia it was 33.5%; in the test on RPMI-8226 leukemia, 52%; with OVCAR-8 ovarian, 45.9%. For the same compound, the growth is 84.2% in the test on OVCAR-4 ovarian, 81.7% in the test with SK-OV-3 ovarian, 64.8% in the test with HS 578T breast and 80% with NCI/ADR-RES ovarian.

For `Cn1c(-c2c(N)n(Cc3cccnc3)c3nc(C#N)c(C#N)nc23)nc2ccccc21`, the growth is 107% in the test on SK-MEL-2 melanoma; 87.1% with EKVX NSCLC; 106% in the test on SN12C renal; 31.5% with UO-31 renal; 55.5% in the test on TK-10 renal; 85.8% in the test with ACHN renal. The growth in the test with CAKI-1 renal was 92.1%; in the test on A498 renal, 98.9%; with MOLT-4 leukemia, 74.1%; in the test with SR leukemia, 40.1%; in the test on RPMI-8226 leukemia, 94.5%; in the test on OVCAR-8 ovarian, 80.5%. Besides, the growth with OVCAR-5 ovarian was 78%; in the test with OVCAR-4 ovarian, 102%; in the test on SK-OV-3 ovarian it was 116%; with OVCAR-3 ovarian, 99.5%; with HS 578T breast, 106%; in the test with NCI/ADR-RES ovarian, 95.5%.

Take `CN1CCN(C(=O)c2c3c(n4ccccc24)C(=O)c2ncccc2C3=O)CC1`: the growth with SK-MEL-2 melanoma is 80%; in the test with EKVX NSCLC it was 91.5%; with SN12C renal, 45%; in the test with UO-31 renal, 35.2%; in the test with TK-10 renal it was 89.3%; in the test with ACHN renal, 32%. For the same compound, the growth with CAKI-1 renal is 35.7%; in the test on A498 renal it was 51.5%; in the test with MOLT-4 leukemia it was 103%; in the test on SR leukemia, 18%; in the test with RPMI-8226 leukemia, 57.9%; in the test on OVCAR-8 ovarian, 68%. Besides, the growth was 99.6% in the test on OVCAR-5 ovarian; 72% in the test with OVCAR-4 ovarian; 70% in the test with SK-OV-3 ovarian; 60% with IGROV1 ovarian; 7.09% (active) in the test with OVCAR-3 ovarian; 71.5% in the test with NCI/ADR-RES ovarian.

With `CC/C=C\C/C=C\C[C@H](O)C/C=C1/C(=O)C=C[C@@H]1C/C=C\CCCC(=O)O`, the growth was 23.2% in the test with SK-MEL-2 melanoma; 95.3% in the test with EKVX NSCLC; 16.9% in the test with SN12C renal; 57% in the test on UO-31 renal; 79% in the test on TK-10 renal; 60.2% in the test on ACHN renal. Also, the growth was 37.8% in the test with CAKI-1 renal; 96.6% in the test with A498 renal; 7.61% (active) in the test with MOLT-4 leukemia; 6.21% (active) in the test with SR leukemia; 3.88% (active) in the test on RPMI-8226 leukemia; -4.92% (active) in the test on OVCAR-8 ovarian. Moreover, the growth in the test on OVCAR-4 ovarian is 47.4%; with SK-OV-3 ovarian, 109%; in the test on IGROV1 ovarian it was 63.1%; in the test on OVCAR-3 ovarian it was 7.83% (active); in the test with HS 578T breast it was 42.6%; in the test on NCI/ADR-RES ovarian, 31.3%.

With `COc1ccc(C(=O)COc2ccc(/C=C3\Oc4ccccc4C3=O)cc2)cc1`, the growth was 103% in the test on SK-MEL-2 melanoma; 99% in the test on EKVX NSCLC; 97.2% with SN12C renal; -44.4% (active) with UO-31 renal; 136% in the test with TK-10 renal; 101% in the test with ACHN renal. The growth with CAKI-1 renal was 91%; with A498 renal it was 106%; with MOLT-4 leukemia, 81.7%; with SR leukemia, 108%; with RPMI-8226 leukemia, 89%; in the test on OVCAR-8 ovarian it was 98.9%. Also, the growth with OVCAR-5 ovarian is 96.8%; with OVCAR-4 ovarian, 99.2%; in the test on SK-OV-3 ovarian, 103%; in the test with OVCAR-3 ovarian it was 102%; in the test with HS 578T breast, 100%; with NCI/ADR-RES ovarian, 91.8%.

In the case of `COc1ccc2occ(C3=C(c4c[nH]c5ccccc45)C(=O)N(O)C3=O)c2c1`, the growth was 102% with SK-MEL-2 melanoma; 93.1% with EKVX NSCLC; 95.9% in the test on SN12C renal; 61.9% with UO-31 renal; 126% in the test with TK-10 renal; 95.3% in the test on ACHN renal. The growth in the test with CAKI-1 renal is 83.6%; with A498 renal, 118%; in the test with MOLT-4 leukemia it was 102%; in the test on SR leukemia, 57.2%; with RPMI-8226 leukemia it was 66.7%; in the test with OVCAR-8 ovarian it was 90.5%. Moreover, the growth with OVCAR-5 ovarian was 104%; in the test with OVCAR-4 ovarian it was 112%; in the test on SK-OV-3 ovarian it was 88.7%; in the test with IGROV1 ovarian it was 91.3%; in the test on HS 578T breast, 95.7%; in the test with NCI/ADR-RES ovarian, 99.1%.
